Test results published in PubChem BioAssay AID1159580 (chemical genetic matrix, 2015).
Several values for one entry are separate records, joined by “and”; a condition that tells them apart may be missing. Equal values may be shown once. About 2,000 (36%) of roughly 5,500 compounds were called active. Another 18% or so got no clear call; they are omitted. Cut-off read from the data, not from the text of the source: active = normalized growth mostly below about 0.91 (no sharp cut-off); inconclusive = no clear call, values can overlap the other calls; inactive = mostly above about 0.92. This is one part of the list.

Assay: chemical genetic growth profiling, strain panel (AID 1159580);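 note: tested at 20 µM; growth read once vehicle control cultures reached saturation at 30 °C; 1 = growth at the plate median or of vehicle wells; lower values mean less growth of the strain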
Conditions: S. cerevisiae deletion strains, growth OD
[1] = locus YMR263W, strain SAP30, active compounds read low
[2] = locus YPL241C, strain CIN2, active compounds read low

Measured: normalized growth

CO/N=C(/C(=O)N[C@@H]1C(=O)N2C(C(=O)O)=C(COC(C)=O)CS[C@H]12)c1csc(N)n1
inactive: locus YAL013W, strain DEP1, active compounds read low 1.01 | locus YAL040C, strain CLN3, active compounds read low 1.02 | locus YDR363W, strain ESC2, active compounds read low 1.01 | locus YER002W, strain NOP16, active compounds read low 0.983 | locus YGR229C, strain SMI1, active compounds read low 1 | [1] 0.965 | locus YNL153C, strain GIM3, active compounds read low 1.07 | locus YNL175C, strain NOP13, active compounds read low 1.01 | locus YNL197C, strain WHI3, active compounds read low 1.01 | locus YNL224C, strain SQS1, active compounds read low 0.99 | locus YNL322C, strain KRE1, active compounds read low 0.985 | locus YOR083W, strain WHI5 (second series), active compounds read low 0.978 | [2] 1

CO/N=C(\C(=O)N[C@@H]1C(=O)N2C(C(=O)O)=C(CSc3nc(=O)c(O)nn3C)CS[C@H]12)c1csc(N)n1
active: locus YHR013C, strain ard1, active compounds read low 1.2 [resistant]
inactive: locus YAL021C, strain ccr4, active compounds read low 0.982 | locus YAL026C, strain drs2, active compounds read low 0.974 | locus YAL030W, strain snc1, active compounds read low 0.984 | locus YBL061C, strain skt5, active compounds read low 0.966 | locus YBR009C, strain hhf1, active compounds read low 0.985 | locus YBR021W, strain FUR4, active compounds read low 1.03 | locus YBR023C, strain chs3, active compounds read low 0.979 | locus YBR171W, strain sec66, active compounds read low 0.96 | locus YBR229C, strain ROT2, active compounds read low 0.999 | locus YBR231C, strain swc5, active compounds read low 0.975 | locus YBR279W, strain paf1, active compounds read low 0.959 | locus YCL011C, strain gbp2, active compounds read low 0.958 | locus YCL016C, strain dcc1, active compounds read low 0.976 | locus YCL029C, strain bik1, active compounds read low 0.986 | locus YCL061C, strain MRC1, active compounds read low 0.969 | locus YCL069W, strain vba3, active compounds read low 0.986 | locus YCR088W, strain abp1, active compounds read low 0.962 | locus YDL005C, strain med2, active compounds read low 0.984 | locus YDL035C, strain GPR1, active compounds read low 0.982 | locus YDL040C, strain nat1, active compounds read low 0.973 | locus YDL074C, strain BRE1, active compounds read low 1.03 | locus YDL101C, strain DUN1, active compounds read low 0.996 | locus YDL134C, strain PPH21, active compounds read low 1 | locus YDL185W, strain tfp1, active compounds read low 0.946 | locus YDL192W, strain arf1, active compounds read low 0.984 | locus YDR001C, strain nth1, active compounds read low 0.959 | locus YDR069C, strain doa4, active compounds read low 1 | locus YDR101C, strain arx1, active compounds read low 1.02 | locus YDR137W, strain rgp1, active compounds read low 0.968 | locus YDR159W, strain sac3, active compounds read low 0.921 | locus YDR162C, strain NBP2, active compounds read low 0.97 | locus YDR195W, strain ref2 1.01 | locus YDR297W, strain sur2, active compounds read low 0.98 | locus YDR318W, strain mcm21, active compounds read low 0.982 | locus YDR334W, strain swr1, active compounds read low 0.931 | locus YDR335W, strain msn5, active compounds read low 0.966 | locus YDR388W, active compounds read low 0.981 | locus YDR392W, strain spt3, active compounds read low 0.968 | locus YDR502C, strain sam2, active compounds read low 1.01 | locus YEL003W, strain gim4, active compounds read low 0.972 | locus YEL037C, strain rad23, active compounds read low 0.969 | locus YEL061C, strain CIN8 (second series), active compounds read low 0.947 | locus YEL061C, strain CIN8, active compounds read low 1 | locus YER015W, strain faa2, active compounds read low 0.977 | locus YER016W, strain bim1, active compounds read low 0.976 | locus YER110C, active compounds read low 0.974 | locus YER111C, strain swi4, active compounds read low 0.979 | locus YER155C, strain BEM2 (second series), active compounds read low 0.959 | locus YER155C, strain BEM2, active compounds read low 1.01 | locus YER167W, strain BCK2, active compounds read low 0.988 | locus YFR010W, strain ubp6, active compounds read low 0.959 | locus YGL078C, strain dbp3, active compounds read low 0.992 | locus YGL086W, strain mad1, active compounds read low 1.03 | locus YGL167C, strain pmr1, active compounds read low 0.956 | locus YGL173C, strain kem1, active compounds read low 0.975 | locus YGL227W, strain vid30, active compounds read low 0.977 | locus YGL240W, strain doc1, active compounds read low 0.975 | locus YGL248W, strain PDE1, active compounds read low 1 | locus YGL253W, strain hxk2, active compounds read low 0.981 | locus YGR135W, strain pre9, active compounds read low 0.948 | locus YGR252W, strain gcn5, active compounds read low 1.02 | locus YHR027C, strain rpn1, active compounds read low 0.978 | locus YHR030C, strain SLT2, active compounds read low 0.988 and 1.01 | locus YHR079C, strain IRE1 (second series), active compounds read low 0.966 | locus YHR079C, strain IRE1, active compounds read low 1.01 | locus YHR094C, strain hxt1, active compounds read low 0.976 | locus YHR129C, strain ARP1, active compounds read low 0.992 | locus YHR142W, strain chs7, active compounds read low 0.982 | locus YHR200W, strain rpn10, active compounds read low 0.984 | locus YIL066C, strain RNR3, active compounds read low 1.02 | locus YIL073C, strain SPO22, active compounds read low 0.941 | locus YIL125W, strain kgd1, active compounds read low 0.985 | locus YIR030C, strain dcg1, active compounds read low 0.961 | locus YJL092W, strain hpr5, active compounds read low 0.975 | locus YJL095W, strain BCK1 (second series), active compounds read low 0.966 | locus YJL095W, strain BCK1, active compounds read low 1.02 and 0.999 | locus YJL115W, strain asf1, active compounds read low 0.952 | locus YJL129C, strain trk1, active compounds read low 0.958 | locus YJL134W, strain LCB3, active compounds read low 0.993 | locus YJL154C, strain vps35, active compounds read low 0.954 | locus YJL164C, strain tpk1, active compounds read low 0.992 | locus YJL166W, strain qcr8, active compounds read low 0.981 | locus YJL168C, strain set2, active compounds read low 0.998 | locus YJL187C, strain SWE1 (second series), active compounds read low 1.01 | locus YJR043C, strain POL32, active compounds read low 1.03 | locus YJR066W, strain TOR1, active compounds read low 0.965 | locus YJR075W, strain HOC1, active compounds read low 0.994 | locus YKL009W, strain mrt4, active compounds read low 0.974 | locus YKL068W, active compounds read low 0.974 | locus YKL085W, strain MDH1 (second series), active compounds read low 0.984 | locus YKL085W, strain MDH1, active compounds read low 0.984 | locus YKL160W, strain elf1, active compounds read low 0.968 | locus YKL190W, strain CNB1, active compounds read low 0.992 | locus YKR001C, strain vps1, active compounds read low 0.993 | locus YKR026C, strain gcn3, active compounds read low 0.974 | locus YKR091W, strain srl3, active compounds read low 0.982 | locus YLL001W, strain dnm1, active compounds read low 0.965 | locus YLL026W, active compounds read low 0.986 | locus YLL041C, strain sdh2, active compounds read low 0.949 | locus YLR027C, strain aat2, active compounds read low 0.971 | locus YLR039C, strain RIC1, active compounds read low 0.988 | locus YLR058C, strain SHM2, active compounds read low 0.994 | locus YLR102C, strain apc9, active compounds read low 0.985 | locus YLR113W, strain HOG1, active compounds read low 1.04 | locus YLR221C, strain rsa3, active compounds read low 0.969 | locus YLR258W, strain gsy2, active compounds read low 0.957 | locus YLR262C, strain YPT6 (second series), active compounds read low 0.947 | locus YLR262C, strain YPT6, active compounds read low 0.982 | locus YLR268W, strain sec22, active compounds read low 0.992 | locus YLR320W, strain mms22, active compounds read low 0.97 | locus YLR330W, strain CHS5, active compounds read low 0.983 | locus YLR342W, strain FKS1 (second series), active compounds read low 0.985 | locus YLR342W, strain FKS1, active compounds read low 0.983 | locus YLR357W, strain rsc2, active compounds read low 0.893 | locus YLR370C, strain arc18, active compounds read low 0.971 | locus YLR371W, strain rom2, active compounds read low 0.979 | locus YLR384C, strain iki3, active compounds read low 0.967 | locus YLR418C, strain cdc73, active compounds read low 0.994 | locus YML016C, strain PPZ1, active compounds read low 0.996 | locus YML032C, strain rad52, active compounds read low 1.02 | locus YML120C, strain ndi1, active compounds read low 0.986 | locus YML124C, strain tub3, active compounds read low 0.989 | locus YMR058W, strain fet3, active compounds read low 0.969 | locus YMR078C, strain ctf18, active compounds read low 0.964 | locus YMR125W, strain sto1, active compounds read low 0.958 | locus YMR129W, active compounds read low 0.996 | locus YMR205C, strain PFK2, active compounds read low 0.968 | locus YMR223W, strain ubp8, active compounds read low 0.96 | locus YMR231W, strain pep5, active compounds read low 0.977 | [1] 1.01 | locus YMR307W, strain GAS1, active compounds read low 0.981 | locus YNL067W, strain RPL9B, active compounds read low 1.02 | locus YNL071W, strain lat1, active compounds read low 0.956 | locus YNL183C, strain NPR1, active compounds read low 0.96 | locus YNL209W, strain ssb2, active compounds read low 0.961 | locus YNL233W, strain BNI4, active compounds read low 1.03 | locus YNL248C, strain rpa49, active compounds read low 0.924 | locus YNL250W, strain rad50, active compounds read low 0.951 | locus YNL271C, strain bni1, active compounds read low 0.992 | locus YNL298W, strain CLA4, active compounds read low 0.969 | locus YNL307C, strain MCK1, active compounds read low 0.987 | locus YNL322C, strain KRE1 (second series), active compounds read low 0.978 | locus YNR049C, strain mso1, active compounds read low 0.97 | locus YNR052C, strain pop2, active compounds read low 0.986 | locus YOL006C, strain TOP1, active compounds read low 1.11 | locus YOL012C, strain htz1 0.913 | locus YOL147C, strain pex11, active compounds read low 0.972 | locus YOR001W, strain rrp6, active compounds read low 0.963 | locus YOR061W, strain CKA2, active compounds read low 0.998 | locus YOR069W, strain VPS5, active compounds read low 0.988 | locus YOR070C, strain gyp1, active compounds read low 0.977 | locus YOR080W, strain dia2, active compounds read low 0.971 | locus YOR083W, strain WHI5, active compounds read low 0.981 | locus YOR106W, strain vam3, active compounds read low 0.933 | locus YOR136W, strain idh2, active compounds read low 0.994 | locus YOR144C, strain elg1, active compounds read low 0.993 | locus YOR184W, strain ser1, active compounds read low 0.974 | locus YOR231W, strain MKK1, active compounds read low 1.04 | locus YOR265W, strain rbl2, active compounds read low 0.976 | locus YOR270C, strain vph1, active compounds read low 0.947 | locus YOR290C, strain snf2, active compounds read low 0.962 | locus YOR316C, strain cot1, active compounds read low 0.982 | locus YPL051W, strain arl3, active compounds read low 0.964 | locus YPL055C, strain LGE1, active compounds read low 1.07 | locus YPL078C, strain atp4, active compounds read low 0.991 | locus YPL106C, strain sse1, active compounds read low 0.917 | locus YPL240C, strain hsp82, active compounds read low 0.975 | [2] 0.982 | locus YPL256C, strain CLN2, active compounds read low 1.02 | locus YPR119W, strain clb2, active compounds read low 0.988 | locus YPR141C, strain kar3, active compounds read low 0.995 | locus YPR163C, strain tif3, active compounds read low 0.968 | locus YPR167C, strain met16, active compounds read low 0.976 | strain wtn01, active compounds read low 0.981
